The values that follow come from PubChem BioAssay AID743327 (National Center for Advancing Translational Sciences (NCATS), 2014).

Unmarked numbers belong to inactive results. Calls of active or inactive are those of the source. Calls come from the whole dose curve.

The nature of this test: qHTS profiling of Chloroquine Analogs as inhibitors of Plasmodium falciparum (HB3) proliferation. Conditions: P. falciparum HB3 proliferation; series mostly up to 28.7 µM; activity change, negative = inhibition: at the top concentration. The source says: Plasmodium falciparum is a virulent malarial parasite that kills 1-2 million people worldwide each year. Transmitted by mosquitoes, the sporozoite form of the parasite enters the blood stream to infect hepatocytes, where they become merozoites that infect red blood cells (erythrocytes). Within erythrocytes, merozoites begin a […] cycle of growth and division, after which the parasite is released to infect new red blood cells. Gametocytes, which form within erythrocytes as well, circulate in the bloodstream and are ingested by the mosquito, thereby completing the life cycle. To profile malarial isolates for differential chemical responses and to identify inhibitors of malarial growth, an assay that measures P. falciparum growth and replication within erythrocytes was employed. This assay uses a DNA binding fluorescent dye (SYBR Green) to detect parasite DNA following cell lysis. Because mature erythrocytes lack DNA, only Plasmodium-derived DNA is detected.
The SYBR Green viability assay was adapted from a method described previously (Plouffe et al., 2008). For screening 3 ul culture medium was dispensed into 1536 well black clear bottom plates (Aurora Biotechnologies) using a Multidrop Combi (Thermo Fisher Scientific Inc.), 23 nL compounds in DMSO were added by a pin tool (Kalypsys), and 5 ul of erythrocytes infected with P. falciparum (0.3% parasitemia, 2.5% hematocrit final concentration) were added. The plates were incubated at 37 C in a humidified incubator in 5% CO2 for 72 h, and 2 ul lysis buffer (20 mM Tris HCl, 10 mM EDTA, 0.16% saponin, 1.6% triton X, 10X SYBR Green I supplied as 10,000X […] by Invitrogen) was added to each well. The plates were mixed for 25 sec with gentle shaking and incubated overnight at room temperature in the dark. The following morning, fluorescence intensity at 485(14) nm excitation and 535(25) nm emission wavelengths was measured on an EnVision (Perkin Elmer) plate reader. Plate reads were normalized relative to the control inhibitor (0.29 uM artemisinin) and vehicle (DMSO) wells present on each plate and then corrected by an algorithm using vehicle-only control plates at the beginning and end of the compound plate stack.
For the molecule `C[C@@H]1[C@@H](CC(C[C@H]2O[C@@H]3O[C@]4(C)CC[C@@H]5[C@H](C)CC[C@@H]([C@H]2C)[C@@]35OO4)C(=O)NCc2ccc(F)cc2)O[C@@H]2O[C@]3(C)CC[C@H]4[C@H](C)CC[C@@H]1[C@@]24OO3` (stereo not given in full), the “activity change, negative = inhibition” value is -102%.
Same read-out and setting: under `Cc1cccc(C)c1OCC(=O)N[C@@H](Cc1ccccc1)[C@@H](O)C[C@H](Cc1ccccc1)NC(=O)[C@H](C(C)C)N1CCCNC1=O` stands 141%.
For `C[C@H]1[C@@H](OC(=O)CCC(=O)O)O[C@@H]2OC3(C)CC[C@H]4[C@H](C)CC[C@@H]1[C@@]24OO3`, the Potency is 0.003 µM (active).
Same read-out and setting: under `CN(C)c1ccc2nc3ccc(=[N+](C)C)cc-3sc2c1` stands 0.0049 µM (active).
In the case of `C[C@@H]1[C@@H](C(=O)C[C@H]2O[C@@H]3O[C@]4(C)CC[C@@H]5[C@H](C)CC[C@@H]([C@H]2C)[C@@]35OO4)O[C@@H]2O[C@]3(C)CC[C@H]4[C@H](C)CC[C@@H]1[C@@]24OO3`, the “activity change, negative = inhibition” value is -101%.
Regarding `C=CCON=C(C[C@H]1O[C@@H]2O[C@]3(C)CC[C@@H]4[C@H](C)CC[C@@H]([C@H]1C)[C@@]24OO3)[C@H]1O[C@@H]2O[C@]3(C)CC[C@H]4[C@H](C)CC[C@@H]([C@@H]1C)[C@@]24OO3`, the “activity change, negative = inhibition” value was -101%.
For the molecule `CN1CC[C@H](CN2c3ccccc3Sc3ccccc32)C1`, the Potency was 10.6 µM (active).
For `COc1cc(C=CC(=O)CC(=O)C=Cc2ccc(O)c(OC)c2)ccc1O`, the “activity change, negative = inhibition” value is 169%.
Regarding `CN(C)CCOC(c1ccccc1)c1ccccc1`, the “activity change, negative = inhibition” value is -20.8%.
Turning to `CCCC(=O)O[C@]1(C(=O)CCl)[C@H](C)C[C@@H]2[C@H]3CCC4=CC(=O)C=C[C@]4(C)[C@@]3(F)C(=O)C[C@@]21C`, the “activity change, negative = inhibition” value was 133%.
Take `COc1cc(NC(C)CCCN)c2ncccc2c1` (stereo not given): the Potency is 0.804 µM (active).
Still for that read-out and setting: under `O=C1C(=O)c2ccccc2C(O)=C1C1CCC(c2ccc(Cl)cc2)CC1` (stereo not given) stands 0.0005 µM (active).
In the case of `Cc1oncc1C(=O)Nc1ccc(C(F)(F)F)cc1`, the “activity change, negative = inhibition” value was 137%.
Still for that read-out and setting: under `C[C@@H]1CC[C@H]2[C@@H](C)C(=O)O[C@@H]3OC4(C)CC[C@@H]1C32OO4` (stereo not given in full) stands -99.5% [at 57.5 µM]; under `CCCCCCCCCCOc1cc2c(=O)c(C(=O)OCC)c[nH]c2cc1OCC`, -98.7%.
Turning to `Oc1cc(Cl)ccc1Oc1ccc(Cl)cc1Cl`, the Potency was 1.88 µM (active).
Turning to `CNCCCCOc1ccccc1Cc1ccccc1`, the “activity change, negative = inhibition” value is -79%.
Turning to `CCN(CC)CCOc1ccc2c(=O)c3ccc(Cl)cc3n(CCN(CC)CC)c2c1`, the Potency was 0.53 µM (active).
Same read-out and setting: under `COc1cc2c(cc1C(F)(F)F)N(C(=O)Nc1cc(F)cc(-c3cccnc3)c1)CC2` stands 3.35 µM (active); under `C[C@H]1c2cccc(O)c2C(O)=C2C(=O)[C@]3(O)C(O)=C(C(N)=O)C(=O)[C@@H](N(C)C)[C@@H]3[C@@H](O)[C@@H]21`, 8.41 µM (active).
On to `CCN(CC)CCOCCOC(=O)C(CC)(CC)c1ccccc1`, for which the “activity change, negative = inhibition” value was -29.4%.
Regarding `C[C@H]1[C@@H](CCC(=O)Nc2ccc(F)cc2)O[C@@H]2O[C@]3(C)CC[C@@H]4[C@H](C)CC[C@@H]1[C@@]24OO3`, the Potency was 0.0067 µM (active).
In the case of `CCN(CC)CCCC(C)Nc1ccnc2cc(Cl)ccc12` (stereo not given), the “activity change, negative = inhibition” value was -99.7%.
Turning to `COCC(=O)O[C@]1(CCN(C)CCCc2nc3ccccc3[nH]2)CCc2cc(F)ccc2[C@@H]1C(C)C`, the Potency was 1.5 µM (active).
Turning to `COc1cc2c(Nc3ccc(NC(=O)c4ccccc4)cc3)ncnc2cc1OCCCN1CCOCC1`, the “activity change, negative = inhibition” value is -99.2%.
The same measure, in the same setting: under `C/C(=C\c1csc(C)n1)[C@@H]1C[C@@H]2O[C@]2(C)CCC[C@H](C)[C@H](O)[C@@H](C)C(=O)C(C)(C)[C@@H](O)CC(=O)O1` stands -97.6%.
With `Cc1nc2c(C#N)cccc2n1-c1ccc(C(=O)NC2CC2)s1`, the Potency is 0.0237 µM (active).
The same measure, in the same setting: under `CC1=CC(=O)c2ccccc2C1=O` stands 2.37 µM (active); under `C#C[C@]1(O)CC[C@@H]2[C@H]3CCC4=CC(=O)CC[C@H]4[C@H]3C(=C)C[C@@]21CC`, 0.749 µM (active).
As for `CC(C)(C)c1cc(O)c(CN)c(C(C)(C)C)c1`, the Potency was 0.15 µM (active).
Still for that read-out and setting: under `CNCCC(Oc1ccccc1OC)c1ccccc1` (stereo not given) stands 3.35 µM (active).
As to `CCc1nc(N)nc(N)c1-c1ccc(Cl)cc1`, the “activity change, negative = inhibition” value is -100%.
As for `OB1OCc2cc(F)ccc21`, the “activity change, negative = inhibition” value is 151%.
As for `NC(=NCc1ccccc1)NC(=O)c1nc(Cl)c(N)nc1N`, the “activity change, negative = inhibition” value is -98.8%.
As to `CSc1cccc(NC(=O)CC[C@H]2O[C@@H]3O[C@]4(C)CC[C@H]5[C@H](C)CC[C@@H]([C@@H]2C)[C@@]35OO4)c1`, the Potency was 0.0188 µM (active).
